From PubChem BioAssay (NCATS)
Records with an inconclusive call do not appear. Calls of active or inactive are those of the source. Calls come from the whole dose curve; as a rule, active = well fitted cell-killing curve with a large enough effect; inconclusive = small, poorly fitted or top-dose-only effect, or effect the other way; inactive = no such curve, though single readings can be large or run the other way.

assay: Quantitative High-Throughput drug screen in 47 multiple myeloma cell lines against the NCATS MIPE library collection: RPMI8226_ATCC cell viability assay (AID 1919871); conditions: RPMI8226 myeloma viability, CellTiter-Glo ATP luminescence, 48 h; series mostly up to 45.8 µM; viability (% of control): at the top concentration; note: nearly all actives have a fitted effect of over 30% in size
Outline: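 Viability after 48 h drug exposure was measured as ATP-dependent luminescence. Cells, 500 per well, sat at 37 °C under 5% CO2; DMSO wells set 100%, media-only wells 0%.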
Potency is the fitted concentration of half-maximal effect.

Structure (SMILES)	viability (% of control)	Potency
Cn1c(=O)c2[nH]cnc2n(C)c1=O	117% (inactive)	–
CC[C@@]1(O)C(=O)OCc2c1cc1n(c2=O)Cc2cc3c(CN(C)C)c(O)ccc3nc2-1	–	14.8 µM (active)
O=c1[nH]cc(F)c(=O)[nH]1	–	0.235 µM (active)
CC#C[C@]1(O)CC[C@H]2[C@@H]3CCC4=CC(=O)CCC4=C3[C@@H](c3ccc(N(C)C)cc3)C[C@@]21C	–	3.72 µM (active)
CC[N+](CC)(CC)CCOc1cccc(OCC[N+](CC)(CC)CC)c1OCC[N+](CC)(CC)CC	83.6% (inactive)	–
CC(CCc1ccc(O)cc1)NCCc1ccc(O)c(O)c1 (stereo not drawn)	–	18.7 µM (active)
Cc1ccccc1N1C(=O)c2cc(S(N)(=O)=O)c(Cl)cc2NC1C (stereo not drawn)	–	7.43 µM (active)
CS(=O)(=O)CCNCc1ccc(-c2ccc3ncnc(Nc4ccc(OCc5cccc(F)c5)c(Cl)c4)c3c2)o1	–	26.4 µM (active)
COc1ccc2c(c1)c(CC(=O)O)c(C)n2C(=O)c1ccc(Cl)cc1	113% (inactive)	–
COc1ccc2[nH]cc(CCNC(C)=O)c2c1	109% (inactive)	–
NC(=O)NO	–	3.72 µM (active)
CNCCCC12CCC(c3ccccc31)c1ccccc12	–	20.9 µM (active)
O=C1c2c(O)ccc(O)c2C(=O)c2c(NCCNCCO)ccc(NCCNCCO)c21	–	4.69 µM (active)
CCOC(=O)Nc1ccc(NCc2ccc(F)cc2)nc1N	106% (inactive)	–
Nc1nc2c(ncn2COC(CO)CO)c(=O)[nH]1	–	26.4 µM (active)
CN(C)C(=O)C(CCN1CCC(O)(c2ccc(Cl)cc2)CC1)(c1ccccc1)c1ccccc1	–	20.9 µM (active)
CC1COc2c(N3CCN(C)CC3)c(F)cc3c(=O)c(C(=O)O)cn1c23 (stereo not drawn)	129% (inactive)	–
CCCCc1oc2ccccc2c1C(=O)c1cc(I)c(OCCN(CC)CC)c(I)c1	–	18.7 µM (active)
COc1ccccc1N1CCN(CC(O)COc2cccc3ccccc23)CC1 (stereo not drawn)	–	26.4 µM (active)
CN(C)CCCN1c2ccccc2CCc2ccc(Cl)cc21	–	16.6 µM (active)
NC12CC3CC(CC(C3)C1)C2	–	0.833 µM (active)
CN(CCOc1ccc(NS(C)(=O)=O)cc1)CCc1ccc(NS(C)(=O)=O)cc1	134% (inactive)	–
Cc1cn([C@H]2C=C[C@@H](CO)O2)c(=O)[nH]c1=O	116% [at 92.2 µM] (inactive)	–
CCN1CCCC1CNC(=O)c1cc(S(=O)(=O)CC)c(N)cc1OC (stereo not drawn)	106% (inactive)	–
Cn1cnc2c1c(=O)[nH]c(=O)n2C	–	20.9 µM (active)
CN1C(C(=O)Nc2ccccn2)=C(O)c2ccccc2S1(=O)=O	106% (inactive)	–
CC(C(=O)O)c1cccc(C(=O)c2ccccc2)c1 (stereo not drawn)	91.2% (inactive)	–
O=C1N(c2ccccc2)c2ccccc2C1(Cc1ccncc1)Cc1ccncc1	148% (inactive)	–
